Keap1-Nrf2 PPI: disrupts human Keap1 binding to Nrf2 peptide; Q14145; Keap1 Kelch-Nrf2 peptide fluorescence polarization, 1536-well; inhibition, % at 9.4 µM; 0.15% of 340,000 active; AID 504523; in the data active = inhibition above about 12%;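 note: human Keap1 Kelch domain with fluorescein labeled Nrf2 9mer peptide probe; 0% = neutral control wells and 100% = peptide positive control; higher means more block of Keap1 binding to Nrf2 peptide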
Target sequence (Q14145 whole entry, looked up, the tested form may be a part): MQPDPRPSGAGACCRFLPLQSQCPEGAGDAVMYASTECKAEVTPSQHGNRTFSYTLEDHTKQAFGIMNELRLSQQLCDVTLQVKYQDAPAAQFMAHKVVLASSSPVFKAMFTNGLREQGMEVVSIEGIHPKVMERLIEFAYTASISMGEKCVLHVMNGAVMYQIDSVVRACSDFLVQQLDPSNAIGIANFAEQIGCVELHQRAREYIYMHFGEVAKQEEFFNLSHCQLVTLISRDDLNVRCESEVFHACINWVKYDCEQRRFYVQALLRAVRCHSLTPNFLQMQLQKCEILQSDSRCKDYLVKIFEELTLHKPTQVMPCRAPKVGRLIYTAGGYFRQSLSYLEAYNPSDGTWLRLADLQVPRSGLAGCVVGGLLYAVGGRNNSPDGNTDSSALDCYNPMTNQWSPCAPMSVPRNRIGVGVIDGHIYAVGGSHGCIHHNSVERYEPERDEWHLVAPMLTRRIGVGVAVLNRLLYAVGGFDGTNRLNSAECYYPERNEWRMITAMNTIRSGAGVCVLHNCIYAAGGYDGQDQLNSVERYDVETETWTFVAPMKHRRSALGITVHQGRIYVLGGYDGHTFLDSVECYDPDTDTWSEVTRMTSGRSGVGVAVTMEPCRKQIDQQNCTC
LANA DNA inh: KSHV C-LANA DNA binding inhibition; MBP-C-LANA/FAM-LBS DNA binding, fluorescence polarization; inhibition, % at 9 µM; 0.078% of 340,000 active; AID 504423;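 active = highest replicate inhibition at or above 60% at 9 µM, even if other replicates fall short; inactive = all replicates below 60% inhibition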;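 note: 0% = neutral control wells and 100% = 4 µM acridine orange control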
Cardiac RTF inh: cardiac RTF calcium desensitization | IANBD-labeled cardiac RTF, Ca2+ fluorescence | AID 493244 | 0.12% of 340,000 active | inhibition, % at 7.15 µM;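 active = inhibition above the mean inhibition of all tested compounds plus 3 SD, cut at about 17% in these data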;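 note: assay run at fixed EC70 calcium of 1.6 mM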
RTF Ca sens act: increases calcium sensitivity of human cardiac regulated thin filaments. P19429+P45379. 0.24% of 340,000 active. activation, % at 7.2 µM. IANBD-labeled TnC RTF fluorescence at EC20 calcium; 0% EC20 calcium, 100% full calcium. AID 493008;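 active = activation above the mean over all tested compounds plus 3 SD, cut at about 30% in these data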;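 note: rise in fluorescence read as greater calcium sensitivity of cardiac thin filaments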
Keap1 Kelch bind: Keap1 (human) Kelch domain binding; shares compounds with Keap1-Nrf2 PPI; Keap1 Kelch thermal shift, delta Tm; hits give high values; max delta Tm, degrees C; 8% of 400 active; AID 651823; in the data active = max delta Tm above about 0.48 degrees C
Sypro dye melt: shifts Sypro Orange melt without protein, a false positive | 140 tested, under 10 active | Sypro Orange dye-only thermal melt, no protein, delta Tm; top dose 26 µM | shares compounds with Keap1-Nrf2 PPI | delta Tm, degrees C (concentration not given with the values);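 active = at highest dose tested, delta Tm positive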
An asterisk follows results filed as active; nt = no result given; ! = not confirmed by another sample. Sampled rows, rich in hits. Any-hit rate of the full collection: about 0.5%.

SMILES | Keap1-Nrf2 PPI | LANA DNA inh | Cardiac RTF inh | RTF Ca sens act | Keap1 Kelch bind | others
C[C@H]1c2cccc(O)c2C(O)=C2C(=O)[C@]3(O)C(O)=C(C(N)=O)C(=O)[C@@H](N(C)C)C3[C@@H](O)C21 (stereo partly specified) | 2.8 | -0.8 | 7.6 | 1.6 | nt
O=C(/C=C/Sc1ccccc1)c1ccc(Cl)cc1 | -0.5 | -0.1 | -1.2 | -4.2 | nt
C=CCn1c(SCCN)nnc1-c1cccc(S(=O)(=O)N2CCOCC2)c1 | -1.0 | 1.1 | -5.3 | 0.3 | nt
O=c1/c(=C/c2ccc(O)c([N+](=O)[O-])c2)sc2nc3ccccc3n12 | -2.2 | -0.7 | nt | nt | nt
COc1ccc(-c2cc(C(=O)OC3CCOC3=O)c3ccccc3n2)cc1 (stereo unspecified) | -1.8 | 0.6 | -1.4 | -1.6 | nt
Cc1nc2c(-c3ccc(Cl)cc3)cnn2c(N)c1-c1ccc(F)cc1 | -1.8 | 0.6 | -6.2 | -11.0 | nt
Cc1ccc(S(=O)(=O)Nc2cc(C(C(=O)OC(C)C)C(=O)C(F)(F)F)c(O)c3ccccc23)c(C)c1 (stereo unspecified) | 50.9* | -1.6 | 2.1 | -9.4 | 10.3*
CCOC(=O)C1=C(C)NC(C)=C(C(=O)OCC)C1c1ccc([N+](=O)[O-])s1 | 38.6* | 19.7 | nt | nt | -0.11
O=C(NNC(=O)c1n[nH]c(=O)c2ccccc12)c1ccc(Br)cc1 | -3.8 | -0.2 | 4.6 | -0.8 | nt
Cc1ccc(S(=O)(=O)Nc2cccc(S(=O)(=O)Nc3ccccc3C(=O)O)c2)c(C)c1 | 15.6* | 0.0 | 0.2 | 4.3 | 1.13*
CN(CC(=O)Nc1ccc(N2CCOCC2)cc1)C(=O)CCNC(=O)c1ccc(Br)cc1 | -0.1 | 0.8 | -0.2 | 6.9 | nt
Cc1ccc(C(=O)NNC(=O)c2n[nH]c(=O)c3ccccc23)cc1C | 32.6* | 14.6 | -23.2 | 9.7 | -0.04
COCCNC(=O)CSc1nc2ccc(N3CCOCC3)cc2c(=O)n1Cc1ccc(OC)cc1 | -1.3 | -0.7 | -2.2 | 2.2 | nt
COc1ccccc1CNC(=O)c1ccc(S(=O)(=O)N(C)c2ccccc2)cc1 | -1.8 | -0.4 | -0.8 | -5.2 | nt
CC(NC(=O)COc1ccccc1)C(=O)NCc1ccccc1Cl (stereo unspecified) | 2.6 | 0.0 | 1.3 | 1.6 | nt
CN1CCC2(CC1)C1CN(C)CC=C1C(C#N)=C(N)C2(C#N)C#N (stereo unspecified) | 13.5*! | 40.4 | -44.1 | 36.5* | -0.14
O=C(NNc1cc(Cl)ccc1Cl)c1cccs1 | 30.6* | 14.1 | nt | nt | -0.11
COC(=O)[C@@]12CCCCN1[C@H](c1ccc(-c3ccc(C(C)=O)cc3)cc1)[C@@H]1C(=O)N(C)C(=O)[C@@H]12 | 0.8 | -1.6 | -9.8 | -5.7 | nt
CC1=CC(=C2N=C(c3ccccc3)OC2=O)C=C(C)O1 | 17.0* | 1.2 | -6.1 | 1.9 | -0.13
CCCN(CC(=O)Nc1ccccc1OC)C(=O)CCC(=O)c1ccc(OCC)cc1 | -3.1 | -2.9 | -4.1 | -4.1 | nt
COC(=O)c1cc(C)nc2c1c(C)nn2-c1ccccc1 | 43.7* | 19.9 | -4.0 | -2.2 | -0.15 | Sypro dye melt=-27.9
COC(=O)c1cccc(NC(=O)NC(=O)c2ccc(Cl)cc2)c1 | 44.4* | 27.5 | nt | nt | -0.01
Cc1ccc(S(=O)(=O)Nc2ccc(O)c3ccccc23)c(C)c1 | 12.1* | 1.3 | -6.1 | -2.6 | 1.23*
COc1ccc(N=Nc2nc3cc(Br)c(Br)cc3n2C)c(OC)c1 | 12.6* | 24.3 | -42.3 | 47.4* | 0.04
CCOc1ccc(C2C(C(=O)c3cccs3)=C(O)C(=O)N2Cc2cccnc2)cc1OC (stereo unspecified) | -5.9 | -0.1 | -10.1 | 5.2 | nt
SMILES | Keap1-Nrf2 PPI | LANA DNA inh | Cardiac RTF inh | RTF Ca sens act | Keap1 Kelch bind | others
O=C1C(Br)=C(c2ccccc2)C(c2ccccc2)=C1c1ccccc1 | 2.8 | 2.1 | -9.8 | -1.1 | nt
CCOC(=O)C1=C(CSc2nc3c(cc2C#N)CN(C)CC3)OC(N)=C(C#N)C1c1ccncc1 (stereo unspecified) | 16.8* | 35.4 | -37.6 | 10.9 | 0.08
C=C(C1=CCN(S(=O)(=O)C(C)(C)C)[C@@H]1CCO)c1ccccc1 | -0.4 | 4.1 | -3.1 | -4.1 | nt
CCC1(c2ccccc2)NC(=O)N(CC(=O)Nc2ccc(OC)nc2)C1=O (stereo unspecified) | 60.7* | 88.3* | -79.8 | 61.5* | -0.12
COc1ccc(NC(=O)Cc2ccsc2)cc1S(=O)(=O)N1CCOCC1 | 46.0* | 26.8 | -13.2 | 8.6 | -0.13
CC[C@@]1(O)C(=O)OCc2c1cc1n(c2=O)Cc2cc3c(CN(C)C)c(O)ccc3nc2-1 | 77.9* | 131.4* | -221.7 | 221.5* | -0.08
O=C(CC1Sc2ccccc2NC1=O)NNc1ccc(F)cc1 (stereo unspecified) | -2.6 | 0.6 | -1.3 | 3.0 | nt
CCN(CC(=O)Nc1ccccc1C(F)(F)F)C(=O)C1CSC2(C)CCC(=O)N12 (stereo unspecified) | -1.0 | -0.5 | -23.8 | 4.0 | nt
C=CCOc1ccc(CNc2ccc(NC(=O)CC(C)C)cc2)cc1OC | 16.9* | 0.8 | 1.2 | -5.0 | -0.12
COc1cc(C2C(C(C)=O)=C(O)C(=O)N2Cc2ccccc2)ccc1O (stereo unspecified) | -2.9 | -0.3 | -3.4 | -1.5 | nt
c1ccc(-c2cn3nc4c(nc3n2)CCCC4)cc1 | 21.5* | 41.5 | -26.7 | 31.4* | -0.13 | Sypro dye melt=-30.5
O=C(CSc1nc2ccccc2n1CCc1ccccc1)N1CCOCC1 | -3.2 | -0.5 | -12.4 | 5.5 | nt
CCCCn1c(N)c(N(CCOC)C(=O)CSc2n[nH]c(-c3ccc(OC)cc3)n2)c(=O)[nH]c1=O | -2.0 | -0.2 | -2.3 | 5.1 | nt
CCCCCCC1CC(/C(C)=N\NC(N)=O)OC1=O (stereo unspecified) | 0.9 | -0.1 | -2.9 | -2.6 | nt
Cc1cccc(NC(=O)CCN2CCCCC2)c1 | 31.8* | 16.2 | -2.1 | -0.4 | -0.1 | Sypro dye melt=-26
C=CCOc1ccc(CNc2nn[nH]n2)cc1OC | 0.4 | -1.4 | 7.9 | -2.7 | nt
COc1cc(/C=C/C(=O)O)cc(S(=O)(=O)Nc2ccc(S(=O)(=O)N3CCCCC3)cc2)c1OC | -2.7 | 2.5 | 0.6 | 4.3 | nt
Cc1cc(NC(=O)C(C)SCC(=O)N(C)CC(=O)Nc2ccc(Br)cc2C)no1 (stereo unspecified) | 0.8 | 2.0 | -1.2 | -4.9 | nt
CCCOC(=O)c1cc(-c2ccc(/C=C3/C(=O)N(C)C(=O)C(C#N)=C3C)o2)ccc1Cl | -5.5 | 1.8 | 3.4 | 0.6 | nt
COc1ccccc1Cn1c(=S)[nH]c2ccccc2c1=O | 98.8* | -2.5 | -11.5 | -5.3 | 0.01
Cc1cc(Br)ccc1NC(=O)CN(C)C(=O)c1cc([N+](=O)[O-])ccc1N1CCOCC1 | -0.2 | -2.6 | -4.3 | -4.5 | nt
Cc1ccc(C(=O)O)cc1-c1ccc(/C=C2\SC(=O)N(CC(=O)Nc3ccccc3)C2=O)o1 | 0.8 | 8.3 | 1.9 | 3.9 | nt
CCn1nc(-c2ccccc2)c2nc3ccccc3nc21 | 42.0* | 74.4 | -90.2 | 50.1* | -0.07 | Sypro dye melt=-27.6
Cc1ccc(C(=O)NC(=S)Nn2cnnc2)cc1 | -2.5 | 0.3 | -1.0 | 6.3 | nt
O=C(O)c1cc(N2C(=O)C=CC2=O)cc(N2C(=O)C=CC2=O)c1 | 33.2* | 97.7* | 13.4 | 3.4 | 0.27 | Sypro dye melt=-26.7
CN1CCC2CC1c1cc(-c3ccc(C(F)(F)F)cc3)ccc12 (stereo unspecified) | 1.0 | -0.7 | 0.3 | -3.9 | nt
COc1cc(/C=C/C(=O)OCC(=O)c2ccc3c(c2)NC(=O)CO3)ccc1OC(F)F | 21.1* | 11.4 | 0.0 | -1.8 | -0.12 | Sypro dye melt=-26

Assay outcomes as filed in PubChem.
